From PubChem BioAssay AID651657 (Broad Institute, 2012)
Potency and affinity values are given separately. Calls of active or inactive are those of the source.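 How the source made its calls: active means signal falls, with fitted half-maximal concentration at most twice the top valid dose tested; inconclusive means flat curve with partial signal loss, or poor curve fit; inactive means the rest, including signal rising instead.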

Biological target: DNA repair and recombination protein RAD54-like (Homo sapiens) (UniProt Q92698)
Assay: RAD54 Holliday junction migration blockers – biochemical, fluorescence, cherry-picked samples, dose series, confirmation (AID 651657)
Details: RAD54 branch migration, FAM/BHQ fluorescence, 60 min; series mostly up to 50 µM

Sequence of DNA repair and recombination protein RAD54-like (Homo sapiens) (Q92698 whole entry, looked up): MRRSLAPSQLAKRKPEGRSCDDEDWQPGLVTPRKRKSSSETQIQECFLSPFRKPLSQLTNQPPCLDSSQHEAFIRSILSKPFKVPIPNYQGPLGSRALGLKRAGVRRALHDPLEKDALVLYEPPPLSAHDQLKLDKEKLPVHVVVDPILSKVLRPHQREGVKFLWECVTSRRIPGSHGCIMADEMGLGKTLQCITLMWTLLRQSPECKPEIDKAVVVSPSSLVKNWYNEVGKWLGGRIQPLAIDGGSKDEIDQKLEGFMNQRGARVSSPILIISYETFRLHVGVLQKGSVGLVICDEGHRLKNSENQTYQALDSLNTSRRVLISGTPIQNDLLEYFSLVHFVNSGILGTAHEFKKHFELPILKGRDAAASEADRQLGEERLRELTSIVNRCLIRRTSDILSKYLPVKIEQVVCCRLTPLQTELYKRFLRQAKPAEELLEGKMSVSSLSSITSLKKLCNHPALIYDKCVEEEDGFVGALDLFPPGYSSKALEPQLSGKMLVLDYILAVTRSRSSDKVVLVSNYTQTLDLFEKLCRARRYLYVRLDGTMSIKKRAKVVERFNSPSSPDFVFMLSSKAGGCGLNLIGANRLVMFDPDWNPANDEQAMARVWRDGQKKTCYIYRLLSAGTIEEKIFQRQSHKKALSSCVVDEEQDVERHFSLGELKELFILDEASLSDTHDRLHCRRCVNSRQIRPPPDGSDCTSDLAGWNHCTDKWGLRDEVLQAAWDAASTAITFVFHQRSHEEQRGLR

outcome, inactive:
COc1cc(NC(=O)c2cccnc2Sc2ccc(C)c(C)c2)cc(OC)c1OC
Cn1nc(-c2ccccc2)cc1NS(=O)(=O)c1ccc(C#N)cc1
Cc1ccnc(Nc2nc(-c3sc(C)nc3C)cs2)c1
Cc1c(Cl)ccc(S(=O)(=O)NCCCn2ccnc2)c1Cl
CC(C)CSc1ncc(-c2cccc(C(F)(F)F)c2)cn1
NC(=O)C1CCN(c2nc(-c3cccnc3)cs2)CC1
CCN(CC)S(=O)(=O)c1ccc(Cl)c(C(=O)Nc2nnc(C)s2)c1
COc1ccccc1NC(=O)CNC(=O)c1ccccc1
Cc1ccc(OCC(=O)Nc2cccc(-c3nnc(-c4ccccc4)o3)c2)c(C)c1
CC1CCCCC1NC(=O)C1Cc2ccccc2CN1S(C)(=O)=O (stereo not drawn)
Cc1ccc(C)c(N2CCN(C(=S)Nc3ccc4nc(N5CCN(C)CC5)cc(C)c4c3)CC2)c1
Cc1cccc2cc3c(N)c(C#N)sc3nc12
Cc1nc2oc3c(=O)[nH]cnc3c2c2c1COC(C)(C)C2
NCCN1CCN(CCN)CC1
C=CCN1C(=O)C(C)(C)Nc2ccccc21
COc1ccccc1NC(=O)Cn1nnc2sc3c(c2c1=O)CC(C)(C)OC3
c1ccc(-c2nnc(SCc3nc4ccccc4[nH]3)o2)cc1
COCCCNCCC(CCC(C)C)c1ccc2c(c1)OCO2 (stereo not drawn)
CCN1CCN(c2cc(C)c3cc(NC(=S)N4CC(C)CC(C)C4)ccc3n2)CC1 (stereo not drawn)
CN(C)CCCN(C(=O)CCOc1ccccc1)c1nc2ccc(F)cc2s1
O=C(Nc1nnc(COc2ccc(F)cc2)s1)c1ccco1
O=S(=O)(c1ccc(-c2nnc(SCc3ccccc3)o2)cc1)N1CCCC1
Cc1ccc(S(=O)(=O)N2CCOCC2)c(C)c1NS(C)(=O)=O
